This test relates to HL-1. Nature of the test: protection of cardiomyocytes from stress damage, SAR follow-up, cell-based, panel, H9c2 and HL-1, ATP luminescence, set 2 (AID 651871).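 Note: cells exposed to stressor for 2 h before ATP readout; reference of the scale not given here.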 Particulars: H9c2/HL-1 cardiomyocytes, 2-deoxyglucose stress, with 2-deoxyglucose, run 6, at 19.8 µM (top of the series).

Values joined by “and” are separate entries in the source; they are usually repeats but may differ in a detail not shown here. Equal values may be shown once.

Turning to `COc1ccc2c(c1OC)C(=O)N1c3ccccc3C(=O)N(Cc3cccc(Cl)c3Cl)C21` (stereo unspecified), the activity (protection/inhibition) was 29.6% and 37.4%.

The values are drawn from PubChem BioAssay AID651871 (Sanford-Burnham Center for Chemical Genomics, 2012).
